Screening results as filed in PubChem BioAssay.
CYP2C19 inhib: inhibitors of human CYP2C19 | P33261 | 96,000 tested, 21% active | CYP2C19 Supersomes, luciferin-H EGE luminescence, 30 min | inhibition, % at 5 µM | AID 778;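 active = CYP2C19 inhibition above a set limit at 5 µM in the primary screen, cut at about 50% in these data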;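 note: plate controls were negative control wells for no effect and 2.5 mM tranylcypromine positive control for full effect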
Target sequence (P33261 whole entry, looked up): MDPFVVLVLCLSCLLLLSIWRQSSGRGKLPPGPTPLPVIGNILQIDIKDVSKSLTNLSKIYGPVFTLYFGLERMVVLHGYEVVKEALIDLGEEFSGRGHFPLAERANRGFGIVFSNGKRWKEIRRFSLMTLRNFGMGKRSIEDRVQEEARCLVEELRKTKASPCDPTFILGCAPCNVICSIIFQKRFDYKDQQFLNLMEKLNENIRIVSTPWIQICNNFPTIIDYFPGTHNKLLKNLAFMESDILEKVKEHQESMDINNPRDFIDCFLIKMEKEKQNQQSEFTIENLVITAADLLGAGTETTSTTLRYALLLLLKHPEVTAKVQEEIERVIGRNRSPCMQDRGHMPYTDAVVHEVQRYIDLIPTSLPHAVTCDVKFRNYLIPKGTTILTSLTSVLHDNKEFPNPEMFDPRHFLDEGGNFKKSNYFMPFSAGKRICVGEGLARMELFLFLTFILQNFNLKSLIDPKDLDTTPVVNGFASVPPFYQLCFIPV
CYP2C19 act: activators of human cytochrome P450 2C19; AID 1025; recombinant CYP2C19, luciferin-H EGE luminescence; active compounds read high; 0 = fully inhibited enzyme, 1 = untreated enzyme; 96,000 tested, under 10 active; P33261; activation factor at 5 µM;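 active = activation factor of at least 2 at 5 µM in the primary screen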;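 note: 0 = wells with 2.5 mM tranylcypromine and 1 = vehicle-only wells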
CYP2C9 act: CYP2C9 (human) activation; recombinant CYP2C9, luciferin-H conversion, luminescence; active compounds read high; factor 1 = untreated enzyme, 0 = blocked; activation factor at 5 µM; 96,000 tested, 1.4% active; AID 1024; P11712;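 active = activation factor of 2 or more for CYP2C9 at a 5 µM dose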;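 note: 0 = sulfaphenazole-blocked wells and 1 = vehicle-only wells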
CYP2C9 inhib: human CYP2C9 inhibition. inhibition, % at 5 µM. AID 777. CYP2C9 Supersomes, luciferin-H conversion, luminescence. 96,000 tested, 20% active;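 active = blocking of liver enzyme CYP2C9 beyond about 50% at 5 µM, limit read from the data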
Mac1 fbg inh: inhibitors of human CD11b/CD18 binding to fibrinogen | P05107+P11215 | K562 CD11b/CD18 adhesion to fibrinogen, ATPlite luminescence; Mn2+ added to activate the integrin | inhibition, % at 10 µM | 93,000 tested, 0.54% active | AID 1497;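 active = primary inhibition of 50% or more at 10 µM, then 40% or more on retest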
Mac1 fbg enh: enhancers of human CD11b/CD18 binding to fibrinogen | P05107+P11215 | 93,000 tested, 0.07% active | activation, % at 10 µM | K562 CD11b/CD18 adhesion to fibrinogen, ATPlite luminescence;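 active = 10 µM primary screen giving 50% or more activity, confirmed by 40% or more on retest at that dose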
Numbers without * were called inactive; . = no result given. The list is not random: actives were taken first. Their share in the collection is about 28%.

SMILES	CYP2C19 inhib	CYP2C19 act	CYP2C9 act	CYP2C9 inhib	Mac1 fbg inh	Mac1 fbg enh
CCOc1ccc(C)cc1S(=O)(=O)n1ccnc1	44	0.6	0.4	61*	-3	1
COc1ccc(/C=C(/C(=O)Nc2ccccc2C(=O)NC(C)C)c2ccccc2)cc1	43	0.6	0.4	60*	.	.
CCOC(=O)c1c(-c2ccccc2Cl)cn2ccccc12	73*	0.3	0.2	78*	-22	1
Cc1cc(O)c(C(C)C)cc1NC(=O)Cn1nc(C)c2ccccc2c1=O	30	0.7	0.3	69*	1	-6
CCn1c(COc2ccc(Cl)c(C)c2)nnc1SCC(=O)N1CCCC1	-12	1.1	1.2	-18	.	.
COc1ccc(NC(=S)N2CCN(c3ccccn3)CC2)cc1OC	.	.	.	.	3	-5
CC(C)n1c(/C=C/c2ccccc2)nc2ccccc21	.	.	.	.	24	1
CCCn1c(=N)n(CC(=O)OCC)c2ccccc21	-13	1.1	1	-1	20	1
CC(=O)Nc1ccc(S(=O)(=O)N2CCC(NC(=O)c3ccco3)CC2)cc1	9	0.9	0.7	26	-13	-4
CSc1nnc(-c2sc(-c3ccccc3)nc2C)n1C	42	0.6	0.3	72*	.	.
Cc1ccccc1NC(=O)Cn1cnc2c(oc3ccccc32)c1=O	64*	0.4	0.4	59*	2	-4
Cc1ccccc1NC(=S)NN1CCN(C)CC1	-1	1	0.9	6	.	.
COc1cc(S(=O)(=O)N2CCCCCC2)ccc1Cl	98*	0	2.4*	-139	4	-2
CCn1c(SCc2nc3ccccc3[nH]2)nnc1-c1ccc(OC)cc1	82*	0.2	0.7	27	-12	-2
COc1cc2c(cc1NC(=O)CN1C(=O)NC3(CCc4ccccc43)C1=O)oc1ccccc12 (stereo not given)	2	1	0.6	38	12	-1
COc1ccc(/C=C2/SC(=O)N(CCC(=O)Nc3ccccc3)C2=O)cc1OC	.	.	.	.	13	36
O=C(CSc1nnnn1-c1ccc2c(c1)OCO2)NCc1cccs1	49	0.5	1	2	8	3
Cc1nc2nc(-c3cccnc3)[nH]n2c(=O)c1C	27	0.7	0.7	31	-18	0
COc1ccc(C)cc1NC(=O)CN1CCN(S(=O)(=O)c2ccc(F)cc2)CC1	52*	0.5	0.8	23	.	.
CCS(=O)(=O)c1ccc(NC(=O)c2ccccc2Cl)c(O)c1	4	1	0.5	53*	-8	-2
CCN(C(=O)CCc1nc(-c2ccc(OC)cc2)no1)c1cc(OC)ccc1OC	59*	0.4	0.3	75*	18	1
O=C(NC1CC2CCC1C2)C1COc2ccccc2O1 (stereo not given)	52*	0.5	1	1	-3	-5
CC(NC(=O)C12CC3CC(C1)CC(n1cncn1)(C3)C2)C12CC3CC(CC(C3)C1)C2 (stereo not given)	68*	0.3	0.3	72*	.	.
CCOC(=O)N1CCN(Cc2nc3c(c(=O)[nH]c(=O)n3C)n2Cc2ccccc2C)CC1	-4	1	1	0	.	.
Cn1c(SCc2ccccc2)nnc1-c1cnccn1	25	0.8	0.9	8	3	-4
Cc1cc(C(F)(F)F)nn1CCCNC(=O)c1cnccn1	50*	0.5	0.9	8	1	1
COC(=O)C1CCN(c2cc(=O)n(-c3ccc(OC)cc3)c(=O)[nH]2)CC1	-23	1.2	1.3	-26	-41	-2
C=CCN=C(C)C1=C(O)C(C)OC1=O (stereo not given)	.	.	.	.	-2	0
Cc1nc2sccc2c(=O)n1-c1cccc(Cl)c1	70*	0.3	0.9	14	2	-2
Cc1ccc(C(=O)N/C(=C\c2ccccc2)C(=O)NCC2CCCO2)cc1 (stereo not given)	.	.	.	.	2	-3
